Assay results from the supplement of paper PMC12636033.
± gives the standard deviation of the averaged measurements. In all, about 33,000 sequences were measured (“E-score (rank enrichment, -0.5 to 0.5)”: median about -0.0043, highest 2% from about 0.24 on). The sample holds the highest values, similar sequences and a random draw of the others, so the mix is not that of the screen.

Tested on: 2Sp-muMax20 (muMax20 with two 2,6-bis(methyl)pyridine Cys staples)
Experiment: PBM 8-mer E-score (E-score (rank enrichment, -0.5 to 0.5)); higher = stronger preferential binding
Protocol: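 Protein binding microarray (universal PBM chip covering all 10-mers in fixed probe flanks) with chemically synthesized human Max(13-93) bHLH-LZ analogs (not full-length Max) bearing noncanonical residues (hArg, Tha, Aib, Nle at 65) and aromatic Cys staples. Read-out per 8-mer (and its reverse complement): E-score (rank-based enrichment, -0.5 to 0.5) and Z-score of median probe intensity.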

Sequence	PBM 8-mer E-score
ATGTAATC	0.236 ± 0.023
ATTGTCTG	0.0837 ± 0.039
GGTGATCA	0.0137 ± 0.0046
CACTGACA	-0.147 ± 0.062
ATAAGGTA	0.164 ± 0.031
CGGGATCA	-0.0799 ± 0.0016
GAAATGTA	0.0185 ± 0.077
ATTGGGCC	0.00386 ± 0.043
TCGTGAAA	-0.115 ± 0.084
AAAAATCG	-0.00934 ± 0.012
TATGATAA	0.0434 ± 0.066
ATTTCGTG	0.166 ± 0.031
ATGCATAA	0.114 ± 0.045
AACGTGCG	0.129 ± 0.11
TAATACGA	-0.0384 ± 0.02
AAATAGCC	0.155 ± 0.026
CATAGTGA	0.0514 ± 0.05
ATGGGGCC	-0.0651 ± 0.11
TAGTTATA	0.255 ± 0.0097
TCATATAA	0.227 ± 0.045
TAACTAGA	0.216 ± 0.032
ACTCCGGA	0.0232 ± 0.032
AACTGATG	-0.0947 ± 0.093
GGTATCTA	-0.00749 ± 0.008

Sequence	PBM 8-mer E-score
TTATTGAA	0.3 ± 0.049
GTACTGAA	0.149 ± 0.041
AATGTATC	0.151 ± 0.022
AATGATAT	0.241 ± 0.01
TCATACGA	0.214 ± 0.047
AACATTAC	0.169 ± 0.003
AACGTGAC	0.147 ± 0.045
CCCCTCCA	0.236 ± 0.033
AACCCGCC	0.128 ± 0.019
GACTAGCA	0.102 ± 0.099
ATCCCCAG	0.0388 ± 0.058
AGGATGGC	-0.0191 ± 0.078
ATAATATC	0.24 ± 0.082
CAATAGTC	-0.0201 ± 0.017
GATTGGGC	-0.0399 ± 0.037
GTCTGGAA	-0.0499 ± 0.016
CCCCCGAA	-0.24 ± 0.13
CCACCCCA	0.254 ± 0.043
GCACAACC	-0.26 ± 0.11
ATGTAAAA	0.274 ± 0.016
AAAGCTGG	0.0243 ± 0.073
AGTAGGGA	0.0183 ± 0.02
CGGCTTCC	-0.166 ± 0.13
GGATGTTA	0.196 ± 0.022

Sequence	PBM 8-mer E-score
ATAACCAC	0.243 ± 0.014
ATTTGGGG	0.253 ± 0.052
ACAGGCCC	-0.0606 ± 0.0054
GCGATGGA	-0.138 ± 0.0024
CGTACACG	0.134 ± 0.035
GATGTGAA	0.177 ± 0.043
CGCGCGTC	0.28 ± 0.0065
CCGATAAG	-0.181 ± 0.034
TACATACA	0.211 ± 0.075
GCGCGCGC	0.361 ± 0.053
ACACATAG	-0.0161 ± 0.023
CACCCCAC	0.265 ± 0.007
ATCGAGAA	0.0729 ± 0.041
ATAAAAAG	0.315 ± 0.0042
GATTACGA	0.0561 ± 0.094
AAGATCTA	-0.063 ± 0.13
AGTACACG	0.0271 ± 0.052
CCACCCCC	-0.0899 ± 0.002
ACTATATC	0.302 ± 0.055
GACAATAA	0.188 ± 0.0055
CCAGCCTC	-0.148 ± 0.047
CATGGGTA	0.072 ± 0.066
ACTAAATA	0.249 ± 0.018
CGCCTATC	0.0914 ± 0.054

Sequence	PBM 8-mer E-score
CGTATAAG	0.0589 ± 0.0073
AAATCAGG	0.041 ± 0.025
CCCGGCGC	-0.17 ± 0.023
CTCTTCCA	-0.0254 ± 0.029
AGGTAGAG	-0.122 ± 0.024
TAGGATCA	-0.0923 ± 0.052
CCATTGTC	-0.0232 ± 0.0014
AGCCTTTG	-0.0519 ± 0.04
CATCCAAC	0.124 ± 0.056
AAGGCCTA	0.00342 ± 0.048
CTACGACA	-0.0631 ± 0.043
ACGCCCCG	-0.107 ± 0.028
TAACCTCA	-0.00886 ± 0.051
ATATGGGA	0.136 ± 0.11
CTCACCAC	0.0921 ± 0.082
ACGTGTGC	0.238 ± 0.029
CACGTGAA	0.392 ± 0.022
CAGGAACC	-0.307 ± 0.049
CTATATTA	0.168 ± 0.018
CACGACGG	0.0169 ± 0.013
CACATGTG	0.4178 ± 0.00081
GACATGAC	0.00058 ± 0.047
ACCCACGC	0.138 ± 0.023
TCGAGAAA	0.0513 ± 0.046
